Of roughly 8,800 targets only a part is listed; those with a hit were picked by preference. About 0.5% of all pairs of compound and target were hits.
Columns and labels:
Test in all cases: log2 fold change, soluble protein after heating vs DMSO (PISA); higher = thermal stabilisation; K562 lysate, 10 uM; active = over 0.2 and 3.5 SD of the protein, either way, in both replicates (recomputed)
erlotinib = compound: C#Cc1cccc(Nc2ncnc3cc(OCCOC)c(OCCOC)cc23)c1 [erlotinib]
Outline: (§1)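 Quantification was by TMTpro 16plex LC-MS/MS with equalised channel sums, applied to the supernatant after 21,000xg for 90 min. Samples were crude K562 extract at 1 mg/mL protein in PBS pH 7.4 with 1 mM MgCl2, treated with 10 μM compound for 30 min, heated for 3 min across 48°C-58°C, pooled and brought to 0.5% NP-40 at 4°C. Values are log-two fold changes in thermal stability relative to solvent controls, from duplicates.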

[1] = compound: C/C(=N\NC(=O)C1=CC(=CC=C1)S(=O)(=O)N2CCOCC2)/C3=C(C=CC(=C3)Cl)O
Outline: as §1

[2] = compound: C1=CC(=CC=C1C2=NC3=C(N2)C=C(C=C3)C(=O)N)OC4=CC=C(C=C4)Cl
Outline: as §1

[3] = compound: C1=CC2=C(C=CC(=C2)/C=C\3/C(=O)NC(=NCC4=CC=CS4)S3)N=C1
Outline: as §1

[4] = compound: C1=CC2=NC=CN=C2C=C1/C=C/3\C(=O)NC(=O)S3
Outline: as §1

[5] = compound: C1=CC=C(C=C1)C2=NC(=C(N2)C3=CC=NC=C3)C4=CC(=C(C=C4)Cl)O
Outline: as §1

[6] = compound: C1=CC=C2C(=C1)C3=NNC4=CC=CC(=C43)C2=O
Outline: as §1

[7] = compound: C1CCN(C1)C(=O)NC2=CC=CC(=C2)NC3=NC=C(C(=N3)NCCC4=CN=CN4)Br
Outline: as §1

[8] = compound: C1CN(CCC1(CC2=CC=C(C=C2)Cl)N)C3=NC=NC4=C3C=CN4
Outline: as §1

IRAK-1-4 Inhibitor I = compound: C1COCCN1CCN2C3=CC=CC=C3N=C2NC(=O)C4=CC(=CC=C4)[N+](=O)[O-] [IRAK-1-4 Inhibitor I]
Outline: as §1

ibrutinib = compound: C=CC(=O)N1CCC[C@@H](n2nc(-c3ccc(Oc4ccccc4)cc3)c3c(N)ncnc32)C1 [ibrutinib]
Outline: as §1

[9] = compound: CC(=O)c1cnc2ccc(-c3cc(Cl)c(O)c(Cl)c3)nc2c1N[C@H]1CC[C@H](CN(C)C)CC1
Outline: as §1

ralimetinib = compound: CC(C)(C)Cn1c(N)nc2ccc(-c3[nH]c(C(C)(C)C)nc3-c3ccc(F)cc3)nc21 [ralimetinib]
Outline: as §1

[10] = compound: CC(C)(O)CC(=O)NCCn1ccc2ncnc(Nc3ccc(Oc4cccc(C(F)(F)F)c4)c(Cl)c3)c21
Outline: as §1

[11] = compound: CC(C)C1=C2N=C(C=C(N2N=C1)NCC3=CC=CC=C3)NCCCCCCN
Outline: as §1

[12] = compound: CC1=C(C(CC(=O)N1)C2=CC=C(C=C2)C(F)(F)F)C(=O)NC3=C(C=C4C(=C3)C=NN4)F
Outline: as §1

[13] = compound: CC1=C(C2=C(C=C1)C(=O)C3=CC=CC=C3N2CCCN)C
Outline: as §1

[14] = compound: CC1=C(C=C(C=C1)NC(=O)C2=CC(=CC=C2)C(C)(C)C#N)NC3=CC4=C(C=C3)N=CN(C4=O)C
Outline: as §1

[15] = compound: CC1=C(C=C(C=C1)NC(=O)C2=CC(=CC=C2)N(C)C)NC(=O)C3=CC=C(C=C3)O
Outline: as §1

[16] = compound: CC1=CC=C(C=C1)SC2=C3C=C(SC3=CN=C2)C(=O)N
Outline: as §1

Measured: log2 fold change

HAUS2 (UniProt Q9NVX0)
Chain of UniProt Q9NVX0 (Q9NVX0 whole entry, looked up): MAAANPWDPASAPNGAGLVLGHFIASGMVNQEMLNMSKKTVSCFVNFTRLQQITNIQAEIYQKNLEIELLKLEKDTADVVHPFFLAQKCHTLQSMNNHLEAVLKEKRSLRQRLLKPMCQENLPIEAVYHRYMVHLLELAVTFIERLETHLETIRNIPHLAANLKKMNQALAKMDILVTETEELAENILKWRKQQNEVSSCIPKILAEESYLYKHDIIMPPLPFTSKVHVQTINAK
inactive: erlotinib 0 | [1] 0.045 | [2] -0.12 | [3] 0.116 | [4] -0.02 | [5] 0.03 | [6] 0.031 | [7] -0.015 | [8] 0.026 | IRAK-1-4 Inhibitor I 0.003 | ibrutinib 0.145 | [9] 0.1 | ralimetinib 0.054 | [10] 0.058 | [11] 0.003 | [12] 0.026 | [13] -0.079 | [14] -0.017 | [15] 0.023 | [16] -0.021

HEATR3 (UniProt Q7Z4Q2)
inactive: erlotinib 0.002 | [1] 0.029 | [2] -0.064 | [3] -0.015 | [4] 0.02 | [5] -0.022 | [6] -0.052 | [7] -0.002 | [8] 0.006 | IRAK-1-4 Inhibitor I -0.001 | ibrutinib 0.026 | [9] -0.008 | ralimetinib 0.037 | [10] -0.048 | [11] -0.01 | [12] -0.001 | [13] -0.015 | [14] 0.004 | [15] -0.027 | [16] 0.023

ISOC2 (UniProt Q96AB3)
Chain of UniProt Q96AB3 (Q96AB3 whole entry, looked up): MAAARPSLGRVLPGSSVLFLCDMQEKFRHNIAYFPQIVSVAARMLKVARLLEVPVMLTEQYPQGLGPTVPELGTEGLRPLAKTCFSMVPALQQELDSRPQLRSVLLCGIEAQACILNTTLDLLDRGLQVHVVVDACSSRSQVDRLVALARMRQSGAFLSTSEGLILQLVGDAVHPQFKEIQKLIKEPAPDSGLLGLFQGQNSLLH
inactive: erlotinib -0.018 | [1] 0.003 | [2] 0.001 | [3] -0.035 | [4] -0.006 | [5] -0.072 | [6] 0.003 | [7] -0.007 | [8] -0.001 | IRAK-1-4 Inhibitor I 0.053 | ibrutinib 0.017 | [9] -0.021 | ralimetinib 0.056 | [10] 0.024 | [11] 0.014 | [12] -0.004 | [13] -0.131 | [14] 0.054 | [15] 0.041 | [16] 0.035

GSK3A (UniProt P49840)
inactive: erlotinib -0.029 | [1] -0.103 | [2] -0.034 | [3] 0.069 | [4] 0.066 | [5] 0.295 | [6] 0.182 | [7] 0.163 | [8] 0.018 | IRAK-1-4 Inhibitor I -0.014 | ibrutinib -0.01 | [9] 0.146 | ralimetinib 0.022 | [10] -0.001 | [11] -0.045 | [12] -0.017 | [13] 0.01 | [14] -0.109 | [15] -0.007 | [16] 0.207

HDAC3 (UniProt O15379)
inactive: erlotinib 0.061 | [1] -0.035 | [2] 0.056 | [3] -0.008 | [4] -0.001 | [5] 0.01 | [6] 0.019 | [7] -0.017 | [8] 0.029 | IRAK-1-4 Inhibitor I 0.028 | ibrutinib -0.004 | [9] 0 | ralimetinib 0.043 | [10] 0.018 | [11] -0.029 | [12] -0.03 | [13] 0 | [14] -0.003 | [15] -0.082 | [16] -0.007

H2AFY (UniProt O75367)
inactive: erlotinib 0.02 | [1] -0.026 | [2] 0.049 | [3] 0.069 | [4] 0.013 | [5] 0.069 | [6] 0.081 | [7] -0.051 | [8] -0.113 | IRAK-1-4 Inhibitor I 0.02 | ibrutinib 0.051 | [9] -0.056 | ralimetinib -0.025 | [10] -0.043 | [11] 0 | [12] -0.003 | [13] -0.148 | [14] -0.053 | [15] -0.033 | [16] -0.001

GOLPH3L (UniProt Q9H4A5)
inactive: erlotinib 0.028 | [1] -0.003 | [2] 0.012 | [3] 0.07 | [4] -0.03 | [5] 0.092 | [6] -0.085 | [7] 0.005 | [8] 0.03 | IRAK-1-4 Inhibitor I 0.023 | ibrutinib 0.058 | [9] 0.005 | ralimetinib -0.058 | [10] 0.071 | [11] 0.009 | [12] -0.042 | [13] -0.01 | [14] 0.114 | [15] -0.029 | [16] 0.006

INTS5 (UniProt Q6P9B9)
Chain of UniProt Q6P9B9 (Q6P9B9 whole entry, looked up): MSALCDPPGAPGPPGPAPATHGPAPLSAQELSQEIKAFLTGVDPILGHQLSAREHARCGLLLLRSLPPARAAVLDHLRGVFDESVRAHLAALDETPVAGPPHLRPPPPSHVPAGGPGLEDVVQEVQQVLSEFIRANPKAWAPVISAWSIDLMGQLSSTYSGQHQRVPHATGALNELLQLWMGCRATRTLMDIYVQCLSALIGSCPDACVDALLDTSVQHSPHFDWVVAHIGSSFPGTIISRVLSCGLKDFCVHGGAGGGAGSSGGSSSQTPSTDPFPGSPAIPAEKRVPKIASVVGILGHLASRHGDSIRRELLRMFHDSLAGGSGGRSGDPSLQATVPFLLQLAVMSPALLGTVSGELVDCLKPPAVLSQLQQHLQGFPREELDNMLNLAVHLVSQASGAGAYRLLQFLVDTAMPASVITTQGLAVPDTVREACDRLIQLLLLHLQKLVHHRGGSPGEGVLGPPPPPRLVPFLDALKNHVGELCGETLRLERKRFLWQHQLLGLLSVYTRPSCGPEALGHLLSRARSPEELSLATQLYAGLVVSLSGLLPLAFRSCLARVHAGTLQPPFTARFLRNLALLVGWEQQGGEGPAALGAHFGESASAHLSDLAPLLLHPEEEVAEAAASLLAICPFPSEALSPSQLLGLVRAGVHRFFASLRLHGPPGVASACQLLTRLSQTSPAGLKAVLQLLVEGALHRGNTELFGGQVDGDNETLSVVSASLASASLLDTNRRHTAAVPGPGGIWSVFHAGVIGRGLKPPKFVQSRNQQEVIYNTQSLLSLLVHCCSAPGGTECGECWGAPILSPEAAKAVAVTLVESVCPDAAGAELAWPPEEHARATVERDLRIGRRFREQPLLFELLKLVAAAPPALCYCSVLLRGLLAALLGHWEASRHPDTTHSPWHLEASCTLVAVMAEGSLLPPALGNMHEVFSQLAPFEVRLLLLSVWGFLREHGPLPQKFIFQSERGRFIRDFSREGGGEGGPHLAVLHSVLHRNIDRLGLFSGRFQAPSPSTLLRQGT
inactive: erlotinib 0.002 | [1] -0.061 | [2] -0.082 | [3] -0.04 | [4] 0.068 | [5] -0.072 | [6] -0.098 | [7] -0.001 | [8] 0.247 | IRAK-1-4 Inhibitor I -0.015 | ibrutinib 0.051 | [9] 0.056 | ralimetinib 0.051 | [10] -0.038 | [11] -0.06 | [12] -0.013 | [13] 0.021 | [14] 0 | [15] 0.039 | [16] 0.003

HIST2H2BC (UniProt Q6DN03)
Chain of UniProt Q6DN03 (Q6DN03 whole entry, looked up): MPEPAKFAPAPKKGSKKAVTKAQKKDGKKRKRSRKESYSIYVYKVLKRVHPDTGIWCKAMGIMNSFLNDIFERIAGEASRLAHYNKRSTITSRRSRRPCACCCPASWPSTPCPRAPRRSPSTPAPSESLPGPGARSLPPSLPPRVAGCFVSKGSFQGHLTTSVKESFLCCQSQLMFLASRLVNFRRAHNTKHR
inactive: erlotinib -0.036 | [1] 0.144 | [2] 0.001 | [3] 0.006 | [4] 0.061 | [5] 0.007 | [6] -0.012 | [7] 0.043 | [8] 0.04 | IRAK-1-4 Inhibitor I -0.028 | ibrutinib 0.003 | [9] -0.052 | ralimetinib -0.013 | [10] 0.003 | [11] -0.055 | [12] 0.066 | [13] 0.029 | [14] -0.001 | [15] 0.032 | [16] 0.031

GSTCD (UniProt Q8NEC7)
inactive: erlotinib 0.041 | [1] -0.017 | [2] -0.037 | [3] 0.033 | [4] -0.027 | [5] 0.012 | [6] -0.021 | [7] -0.028 | [8] 0.005 | IRAK-1-4 Inhibitor I -0.055 | ibrutinib 0.057 | [9] -0.01 | ralimetinib 0.033 | [10] -0.023 | [11] -0.038 | [12] 0.044 | [13] -0.04 | [14] 0.051 | [15] -0.003 | [16] 0.011

HAUS8 (UniProt Q9BT25)
inactive: erlotinib 0.007 | [1] -0.007 | [2] 0.007 | [3] 0.016 | [4] -0.06 | [5] -0.029 | [6] 0.142 | [7] 0.001 | [8] 0.062 | IRAK-1-4 Inhibitor I 0.015 | ibrutinib 0.049 | [9] -0.01 | ralimetinib 0.054 | [10] 0.011 | [11] -0.012 | [12] -0.044 | [13] -0.062 | [14] 0.003 | [15] 0.033 | [16] 0.036

HDLBP, A0A024R4E5
inactive: erlotinib 0.043 | [1] 0.008 | [2] 0.02 | [3] -0.001 | [4] -0.024 | [5] -0.001 | [6] -0.046 | [7] -0.003 | [8] 0.004 | IRAK-1-4 Inhibitor I -0.005 | ibrutinib -0.034 | [9] -0.007 | ralimetinib 0.029 | [10] -0.014 | [11] -0.012 | [12] 0.007 | [13] -0.004 | [14] -0.009 | [15] 0.042 | [16] 0.003

HDGFL2 isoform 2 (UniProt Q7Z4V5)
inactive: erlotinib -0.008 | [1] -0.028 | [2] 0.032 | [3] -0.008 | [4] -0.03 | [5] 0.027 | [6] 0.01 | [7] 0 | [8] 0.021 | IRAK-1-4 Inhibitor I 0 | ibrutinib -0.033 | [9] -0.002 | ralimetinib -0.01 | [10] -0.049 | [11] 0.011 | [12] -0.015 | [13] -0.026 | [14] 0.022 | [15] 0.021 | [16] -0.044

GON4L (UniProt Q3T8J9)
Chain of UniProt Q3T8J9 (Q3T8J9 whole entry, looked up): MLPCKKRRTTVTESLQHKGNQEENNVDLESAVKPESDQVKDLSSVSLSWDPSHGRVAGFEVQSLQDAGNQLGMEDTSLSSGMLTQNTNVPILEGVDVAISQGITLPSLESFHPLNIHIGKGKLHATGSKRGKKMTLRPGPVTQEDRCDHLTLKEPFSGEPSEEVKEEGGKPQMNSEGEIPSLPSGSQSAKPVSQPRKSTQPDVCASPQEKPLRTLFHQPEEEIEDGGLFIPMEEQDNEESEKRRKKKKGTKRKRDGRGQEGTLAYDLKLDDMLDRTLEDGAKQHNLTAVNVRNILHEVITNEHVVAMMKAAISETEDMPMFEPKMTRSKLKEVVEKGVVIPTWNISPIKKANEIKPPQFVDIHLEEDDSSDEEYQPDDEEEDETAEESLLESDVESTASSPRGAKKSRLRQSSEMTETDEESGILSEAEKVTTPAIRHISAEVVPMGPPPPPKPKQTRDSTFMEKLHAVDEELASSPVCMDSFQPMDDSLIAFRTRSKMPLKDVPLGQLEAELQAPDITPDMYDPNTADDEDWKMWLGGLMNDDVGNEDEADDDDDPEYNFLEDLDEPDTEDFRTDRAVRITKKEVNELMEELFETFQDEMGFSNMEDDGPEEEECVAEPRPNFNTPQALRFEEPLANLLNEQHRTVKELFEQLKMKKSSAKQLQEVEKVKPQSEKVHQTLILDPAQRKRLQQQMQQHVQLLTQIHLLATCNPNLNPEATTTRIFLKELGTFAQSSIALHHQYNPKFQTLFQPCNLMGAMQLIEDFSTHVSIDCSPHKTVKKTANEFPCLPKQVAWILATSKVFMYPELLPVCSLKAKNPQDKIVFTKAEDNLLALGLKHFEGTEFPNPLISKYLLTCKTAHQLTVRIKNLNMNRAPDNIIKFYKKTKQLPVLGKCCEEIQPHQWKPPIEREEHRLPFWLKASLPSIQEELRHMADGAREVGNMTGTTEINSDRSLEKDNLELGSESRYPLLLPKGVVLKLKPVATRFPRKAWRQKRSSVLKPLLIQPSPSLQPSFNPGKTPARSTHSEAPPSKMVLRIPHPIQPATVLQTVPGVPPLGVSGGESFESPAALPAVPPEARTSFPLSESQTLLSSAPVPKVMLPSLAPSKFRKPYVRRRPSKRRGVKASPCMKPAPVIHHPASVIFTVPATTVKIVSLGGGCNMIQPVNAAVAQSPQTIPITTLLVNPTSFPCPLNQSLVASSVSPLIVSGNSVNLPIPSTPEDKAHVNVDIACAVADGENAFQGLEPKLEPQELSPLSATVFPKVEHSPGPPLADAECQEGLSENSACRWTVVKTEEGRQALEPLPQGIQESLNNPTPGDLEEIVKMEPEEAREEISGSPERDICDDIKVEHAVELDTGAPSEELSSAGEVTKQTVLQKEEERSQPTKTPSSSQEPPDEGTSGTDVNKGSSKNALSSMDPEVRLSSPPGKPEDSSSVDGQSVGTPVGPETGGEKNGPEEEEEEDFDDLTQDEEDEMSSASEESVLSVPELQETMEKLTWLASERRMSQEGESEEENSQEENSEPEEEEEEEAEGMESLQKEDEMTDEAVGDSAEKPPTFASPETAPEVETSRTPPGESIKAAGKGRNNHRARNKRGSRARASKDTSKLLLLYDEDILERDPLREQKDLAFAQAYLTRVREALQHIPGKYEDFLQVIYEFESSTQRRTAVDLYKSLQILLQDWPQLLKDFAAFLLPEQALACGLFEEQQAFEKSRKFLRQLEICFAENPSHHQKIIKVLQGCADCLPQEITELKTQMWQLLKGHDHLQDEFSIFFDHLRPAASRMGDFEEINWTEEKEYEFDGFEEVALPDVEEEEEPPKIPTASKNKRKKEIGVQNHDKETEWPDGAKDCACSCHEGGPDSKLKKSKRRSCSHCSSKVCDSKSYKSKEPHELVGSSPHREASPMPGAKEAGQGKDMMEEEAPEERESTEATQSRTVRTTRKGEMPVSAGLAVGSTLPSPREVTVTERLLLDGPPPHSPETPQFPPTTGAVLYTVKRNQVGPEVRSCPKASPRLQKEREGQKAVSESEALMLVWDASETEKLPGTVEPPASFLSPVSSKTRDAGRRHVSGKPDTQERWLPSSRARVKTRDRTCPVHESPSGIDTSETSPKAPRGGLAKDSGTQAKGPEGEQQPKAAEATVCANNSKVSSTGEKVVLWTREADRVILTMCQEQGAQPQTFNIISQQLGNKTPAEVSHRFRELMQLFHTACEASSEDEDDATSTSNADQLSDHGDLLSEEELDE
inactive: erlotinib -0.003 | [1] 0.016 | [2] 0.061 | [3] -0.038 | [4] -0.074 | [5] 0.053 | [6] 0.057 | [7] 0.026 | [8] -0.052 | IRAK-1-4 Inhibitor I -0.039 | ibrutinib 0.026 | [9] 0.022 | ralimetinib 0.029 | [10] -0.042 | [11] -0.04 | [12] -0.02 | [13] -0.017 | [14] 0.01 | [15] 0.002 | [16] -0.044

GNL3 (UniProt Q9BVP2)
Chain of UniProt Q9BVP2 (Q9BVP2 whole entry, looked up): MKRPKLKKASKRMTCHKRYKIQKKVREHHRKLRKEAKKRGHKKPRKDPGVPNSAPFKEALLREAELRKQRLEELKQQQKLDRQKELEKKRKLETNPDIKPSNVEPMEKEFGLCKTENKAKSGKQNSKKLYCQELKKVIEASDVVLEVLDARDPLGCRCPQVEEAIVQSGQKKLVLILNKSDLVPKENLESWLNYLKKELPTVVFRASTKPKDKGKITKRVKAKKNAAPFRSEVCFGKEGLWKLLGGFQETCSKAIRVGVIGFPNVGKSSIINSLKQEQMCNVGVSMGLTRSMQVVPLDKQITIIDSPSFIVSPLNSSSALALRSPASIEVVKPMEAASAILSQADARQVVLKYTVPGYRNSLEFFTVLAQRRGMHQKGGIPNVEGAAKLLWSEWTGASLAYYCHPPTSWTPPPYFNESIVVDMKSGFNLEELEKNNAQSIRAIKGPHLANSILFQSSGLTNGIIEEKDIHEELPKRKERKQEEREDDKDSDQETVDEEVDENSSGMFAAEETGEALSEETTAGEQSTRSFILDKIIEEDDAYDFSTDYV
inactive: erlotinib 0.004 | [1] -0.072 | [2] 0.002 | [3] 0.009 | [4] -0.062 | [5] 0.015 | [6] -0.011 | [7] 0.021 | [8] 0.014 | IRAK-1-4 Inhibitor I 0.033 | ibrutinib 0.023 | [9] -0.063 | ralimetinib -0.026 | [10] -0.021 | [11] 0.05 | [12] -0.005 | [13] -0.073 | [14] 0.009 | [15] -0.007 | [16] -0.057

IMPDH1 isoform 6 (UniProt P20839)
Chain of UniProt P20839 (P20839 whole entry, looked up): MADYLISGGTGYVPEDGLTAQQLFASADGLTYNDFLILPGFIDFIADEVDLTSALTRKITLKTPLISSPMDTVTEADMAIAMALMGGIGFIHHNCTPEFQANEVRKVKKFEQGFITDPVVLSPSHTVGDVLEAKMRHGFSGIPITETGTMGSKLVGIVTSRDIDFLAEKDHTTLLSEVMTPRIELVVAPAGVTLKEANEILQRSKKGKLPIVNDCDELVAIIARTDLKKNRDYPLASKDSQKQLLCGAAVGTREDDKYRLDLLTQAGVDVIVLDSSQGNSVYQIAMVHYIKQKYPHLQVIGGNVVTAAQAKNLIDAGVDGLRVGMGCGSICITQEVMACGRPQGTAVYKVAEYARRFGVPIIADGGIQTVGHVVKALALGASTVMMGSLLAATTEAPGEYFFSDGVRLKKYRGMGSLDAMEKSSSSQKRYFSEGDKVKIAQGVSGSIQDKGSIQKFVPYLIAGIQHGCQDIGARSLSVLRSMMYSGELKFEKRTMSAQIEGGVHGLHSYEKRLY
inactive: erlotinib 0.018 | [1] 0.036 | [2] -0.031 | [3] 0.009 | [4] -0.001 | [5] -0.001 | [6] 0.017 | [7] 0.028 | [8] 0.032 | IRAK-1-4 Inhibitor I 0.003 | ibrutinib -0.007 | [9] 0.009 | ralimetinib 0.034 | [10] -0.007 | [11] 0.01 | [12] -0.039 | [13] 0.033 | [14] 0.014 | [15] -0.005 | [16] -0.004

Source: the supplement of paper PMC10849652
